From PubChem BioAssay AID2716 (Broad Institute, 2010)
About 3,300 (1%) of roughly 320,000 compounds were called active. The sample as a whole holds a higher share of actives than the screen did. Values without a mark were called inactive.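 Rule for the calls: active = every valid replicate shows activation above 250% relative to neutral control wells; inactive = the rest, any valid replicate at or below 250%.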

Test: yeast Mot1-301 growth rescue at high temperature, primary screen, SUMOylation pathway inhibitor project, S. cerevisiae, ATP luminescence, 38.5C (AID 2716);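 note: OY570 slx delta 5 strain wells were the positive control but not used for scaling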
Conditions: S. cerevisiae Mot1-301 growth rescue, at 18.8 µM, hits give high values, percent above DMSO median, 100 means doubled

First: O=C(CCNC(=O)c1ccc(Cl)cc1)NC1CCCc2ccccc21 (centres undefined)
Second: Cc1ccc(NC(=O)CCNC(=O)c2ccc([N+](=O)[O-])cc2)cc1S(=O)(=O)N1CCOCC1
The growth rescue of the first is higher: 118% for the first, -3.52% for the second.

Compared with `Cc1ccccc1-c1nc(CS(=O)(=O)CC(=O)NC(C)c2ccccc2)c(C)o1` (centres undefined), `Cc1ccccc1-c1nc(CS(=O)(=O)CC(=O)N2CCc3ccccc3C2)c(C)o1` is lower in growth rescue: 5.04% for the first, -11.2% for the second.

Compared with `N#CCc1ccc(OC(=O)c2cccnc2)cc1`, `O=C(Oc1ccc(Br)cc1)c1cccnc1` is lower in growth rescue: 9.1% for the first, 1.84% for the second.

Going from `Cc1nc2ccc(NC(=O)c3cccc(S(=O)(=O)N4CCOCC4)c3)cc2s1` to `O=S(=O)(c1ccc(SCc2ccc(Br)cc2)nc1)N1CCOCC1`, the growth rescue rises from -14.6% to 0.526%.

First: CCc1cccc(NC(=O)C2CCCN(S(=O)(=O)c3ccc4[nH]c(=O)ccc4c3)C2)c1 (centres undefined)
Second: CC1CCN(S(=O)(=O)c2ccc3[nH]c(=O)ccc3c2)CC1
The growth rescue of the first is lower: -9.11% for the first, 14.3% for the second.

First: C[C@H](CO)N1C[C@H](C)[C@@H](CN(C)C(=O)NC2CCCCC2)Oc2ccc(NC(=O)c3ccncc3)cc2C1=O
Second: Cc1ccc(C(C(=O)NC2CCCCC2)N(C(=O)c2csnn2)C2CC2)o1 (centres undefined)
The growth rescue of the first is higher: -1.03% for the first, -6.5% for the second.

Going from `CCCCOC(=O)c1ccc(N2C(=O)CC(N3CCN(C/C=C/c4ccccc4)CC3)C2=O)cc1` (centres undefined) to `CCOC(=O)c1ccc(N2C(=O)CC(N(C)Cc3ccccc3)C2=O)cc1` (centres undefined), the growth rescue rises from -18% to 94.8%.

Going from `N#CCCN1CCN(S(=O)(=O)c2ccc(S(=O)(=O)NC3CCCCC3)cc2)CC1` to `CSc1ccc(S(=O)(=O)NC2CCCCC2)cc1`, the growth rescue falls from 111% to 5.7%.

Going from `CC(C)C(NC(=O)c1c(F)cccc1F)C(=O)NNC(=O)c1ccccc1` (centres undefined) to `CC(C)CCNC(=O)c1cccnc1Sc1ccccc1`, the growth rescue rises from -1.01% to 2.14%.

Going from `Cc1ccc(C)c(S(=O)(=O)Nc2cccc(-n3cnnn3)c2)c1` to `Cc1ccc(S(=O)(=O)n2cnc3ccccc32)c(C)c1`, the growth rescue falls from -7.94% to -12.4%.

First: Cc1nc(-c2nnc(SCC(=O)Nc3cc(C(F)(F)F)cc(C(F)(F)F)c3)n2C)cs1
Second: Cc1ccc(-n2c(SCC(=O)Nc3ccc4c(c3)OCO4)nnc2-c2ccccn2)cc1
The growth rescue of the first is higher: 16.5% for the first, -3.71% for the second.

Compared with `COc1cc(OC)c(C(=O)NCc2ccc3c(c2)OCO3)cc1OC`, `COc1cccc(CNCc2ccc3c(c2)OCO3)c1` is lower in growth rescue: 1.21% for the first, -12.1% for the second.

Going from `O=C(CSc1nnc(-c2ccncc2)o1)Nc1cccc(Cl)c1` to `CCC(=O)Nc1ccc(C(=O)CSc2nnc(CNc3ccc(Cl)cc3)o2)cc1OC`, the growth rescue falls from -11.5% to -12.4%.

First: COc1ccc(-c2c(C#Cc3ccsc3)c3cc(-c4ccc(CN5CCOCC5)cc4)ccc3n2C)cc1
Second: Cc1ccc(CNC(=O)C(=O)c2cn(CC(=O)N3CCOCC3)c3ccccc23)cc1
The growth rescue of the first is lower: -20.4% for the first, 279% for the second.

Compared with `COCCn1c(CN2CCC(Cc3ccccc3)CC2)nc2c1c(=O)n(C)c(=O)n2C`, `CC1CCCN(Cc2nc3c(c(=O)n(C)c(=O)n3C)n2CC(=O)c2ccccc2)C1` (centres undefined) is higher in growth rescue: -13.7% for the first, -2.98% for the second.

Compared with `CC1Cc2ccccc2N1C(=O)CSc1nnc(-c2ccc(S(=O)(=O)N3CCCC3)cc2)n1C` (centres undefined), `CN(c1ccccc1)S(=O)(=O)c1ccc(C(=O)N2CCN(c3ccccc3Cl)CC2)cc1` is higher in growth rescue: -12% for the first, 19.5% for the second.

First: CCc1cc2c(=O)c(-c3ccon3)c(N)oc2cc1OC
Second: Cc1cc(C)cc(Oc2c(C(F)(F)F)oc3cc(OCC(=O)O)ccc3c2=O)c1
The growth rescue of the first is lower: -11.8% for the first, -7.69% for the second.

Compared with `CCSC(C)CC1C/C(=N/O)c2c(C)noc2C1` (centres undefined), `CCC(C)NC(=O)c1cc(Cl)ccc1OC` (centres undefined) is higher in growth rescue: 5.53% for the first, 1740% for the second.

Compared with `COc1ccc(S(=O)(=O)n2cnc3ccccc32)c(C)c1`, `COc1ccc(Cc2nnc(SCC(=O)Nc3ccc(C)c(Cl)c3)[nH]c2=O)cc1` is higher in growth rescue: -3.94% for the first, 60.7% for the second.

Going from `CCOC(=O)C1=C(C)NC(C)=C(C(=O)OCC)C1C1=COCCO1` to `CCOc1ccc(OCC(=O)OC(C)C(=O)NC2CCCCC2C)cc1` (centres undefined), the growth rescue rises from -16.1% to 4.11%.

Going from `CCOc1ccc(N(CC(=O)NCCOc2ccccc2OC)S(=O)(=O)c2ccccc2)cc1` to `Cc1ccc(Cn2c(SCC(=O)N/N=C/c3ccccc3OCC(=O)O)nc3ccccc32)cc1`, the growth rescue rises from 0.484% to 29.2%.

Compared with `NC1=C([N+](=O)[O-])C(c2ccccc2)C2=C(CCCC2=O)O1` (centres undefined), `O=C(c1ccc(N2CCOCC2)c([N+](=O)[O-])c1)N1CCN(c2ccccc2F)CC1` is higher in growth rescue: -9.51% for the first, -2.08% for the second.

First: CCCc1[nH]nc2c1C(C1CC=CCC1)C(C#N)=C(N)O2 (centres undefined)
Second: O=C(COc1ccc(Cl)cc1)NCc1nnc(SCC(=O)NCC2CCCO2)o1 (centres undefined)
The growth rescue of the first is higher: 4.92% for the first, 1.67% for the second.

Compared with `O=C1CCCN2N=C(SCC(=O)Nc3ccc(Br)cc3)SC2=N1`, `Cc1ccc(-n2c(SCC(=O)Nc3ccc4c(c3)OCO4)nnc2-c2ccoc2C)cc1` is higher in growth rescue: -5.37% for the first, -1.21% for the second.

Going from `CC(=O)c1ccc(NC(=O)c2ccc(-n3cncn3)c([N+](=O)[O-])c2)cc1` to `CCOc1ccc(C(=O)Nc2cccc(SC)c2)cc1`, the growth rescue falls from 62.2% to -2.04%.

First: O=C(O)CSC(NC(=O)c1cccnc1)(C(F)(F)F)C(F)(F)F
Second: CCn1c(SCC(=O)N/N=C/C=C/c2ccccc2[N+](=O)[O-])nnc1-c1ccccc1
The growth rescue of the first is lower: -13.2% for the first, -1.22% for the second.

First: Cc1cccc(C(=O)Nc2ccccc2N2CCN(c3ccc(F)cc3)CC2)c1
Second: O=C(Nc1ccccc1N1CCCC1)c1ccc2ccccc2c1
The growth rescue of the first is higher: 0.874% for the first, -24.5% for the second.

First: CC(Sc1ncnc2c1cnn2-c1ccccc1)C(=O)Nc1ccc(N2CCOCC2)cc1 (centres undefined)
Second: CC1(c2ccccc2)NC(=O)N(CC(=O)Nc2cc(Cl)ccc2N2CCOCC2)C1=O (centres undefined)
The growth rescue of the first is lower: -16.6% for the first, 268% for the second.

First: CCn1cc(CN2CCN(CC(C)(C)C)C(CCO)C2)c2ccccc21 (centres undefined)
Second: Cc1ccccc1CN1CCNC(=O)C1CC(=O)NCCC1=CCCCC1 (centres undefined)
The growth rescue of the first is higher: 2.63% for the first, -4.34% for the second.

First: CCCCn1c(SCC(=O)NCCc2ccc(OC)c(OC)c2)nc2c1c(=O)n(C)c(=O)n2C
Second: CCCSc1nc2c(c(=O)n(C)c(=O)n2C)n1Cc1ccc(C)cc1
The growth rescue of the first is higher: -22.4% for the first, -26.2% for the second.

Compared with `NC(N)=NCCCc1cn(CC(=O)N2CCNCC2)nn1`, `COc1cccc(CC(=O)N2CCCC(CCC(=O)N3CCN(c4ccccn4)CC3)C2)c1` (centres undefined) is higher in growth rescue: 3.99% for the first, 15% for the second.

First: Cn1c(=O)c2c(SCC(=O)NCC3CCCO3)nc(CC(C)(C)C)nc2n(C)c1=O (centres undefined)
Second: COCCn1c(Cc2cccn2C)nnc1SCC(=O)Nc1nccs1
The growth rescue of the first is higher: 4.63% for the first, 2.9% for the second.

First: CC1CCN(C(=S)NC2CC3CCC2C3)CC1 (centres undefined)
Second: CC1CC(C)CN(c2ccc(S(=O)(=O)N3CCOCC3)cc2)C1 (centres undefined)
The growth rescue of the first is lower: 8.2% for the first, 18.2% for the second.

Going from `O=C(OCC(=O)N1CCOCC1)c1ccc(N2CCOCC2)c([N+](=O)[O-])c1` to `S=C(Nc1ccc(Br)cc1Cl)N1CCC2(CC1)OCCO2`, the growth rescue falls from 15.5% to 14%.

Going from `CCNc1nc(N)nc(Oc2ccc(OCC)nn2)n1` to `Cc1ccc(Cc2nnc(SCC(=O)Nc3ccc(C)cc3C)[nH]c2=O)cc1`, the growth rescue falls from 5.12% to 3.03%.

First: COc1cccc2sc3cc(NCC[C@@H]4CCCN4C)ccc3c(=O)c12
Second: CCOc1ccc(CN2CCNC(=O)C2CC(=O)NCCCC2CCCC2)cc1 (centres undefined)
The growth rescue of the first is higher: 4.78% for the first, 3.84% for the second.

First: CC(C)c1ccc(S(=O)(=O)NC2CCCC2)cc1
Second: CC1CN(C(=S)Nc2ccc(S(N)(=O)=O)cc2)CC(C)O1 (centres undefined)
The growth rescue of the first is higher: 306% for the first, -5.04% for the second.

`NS(=O)(=O)c1cc2c(cc1Cl)NC(C(Cl)Cl)NS2(=O)=O` (centres undefined) showed a growth rescue of -7.27%.

With `COC(=O)c1cc2occc2n1Cc1nc(-c2ccccc2C)oc1C` the growth rescue was 611% (active).
For `CCCCCCOc1ccc(OC(=O)c2cccnc2)cc1`, the growth rescue was 329% (active).
With `Cc1cc(C)cc(NC(=O)C2CCCN(S(=O)(=O)c3ccc4[nH]c(=O)ccc4c3)C2)c1` (centres undefined) the growth rescue was 2800% (active).
In the case of `CCCCCCC(=O)N(O)C1CC(=O)N(c2ccccc2)C1=O` (centres undefined), the growth rescue is reported as 321% (active).
For `COc1cc(CNCc2ccc3c(c2)OCO3)c([N+](=O)[O-])cc1OC`, the growth rescue was 1080% (active).
With `CC1CCN(Cc2nc3c(c(=O)n(C)c(=O)n3C)n2CCc2ccccc2)CC1` the growth rescue was 768% (active).
In the case of `CCc1cc2c(=O)c(-c3ccc(F)cc3)c(C(F)(F)F)oc2cc1OCC(=O)O`, the growth rescue is reported as 807% (active).
With `Cc1ccc(C)c(S(=O)(=O)n2cnc3ccccc32)c1` the growth rescue was 439% (active).
For `N#CC1=C(N)OC2=C(C(=O)CCC2)C1C1CC=CCC1` (centres undefined), the growth rescue was 435% (active).
In the case of `O=C(Nc1ccccc1N1CCN(c2ccccc2)CC1)c1cccc(F)c1`, the growth rescue is reported as 516% (active).
In the case of `CCn1c(SCC(=O)N/N=C/c2ccccc2OCC(=O)O)nnc1-c1ccc(C(C)(C)C)cc1`, the growth rescue is reported as 746% (active).
With `CCOc1ccc(Cn2c(SCCCCC#N)nc3c2c(=O)n(C)c(=O)n3C)cc1OCC` the growth rescue was 395% (active).
For `O=C(Oc1ccccc1Cl)c1ccc(N2CCOCC2)c([N+](=O)[O-])c1`, the growth rescue was 334% (active).
For `CCNc1nc(N)nc(-c2cc(Cl)ccc2OC)n1`, the growth rescue was 263% (active).
In the case of `CC1=NC2(CCCc3c2no[n+]3[O-])N(O)C1(C)C` (centres undefined), the growth rescue is reported as 465% (active).
In the case of `Cc1ccc(S(=O)(=O)NC2CCCCCC2)cc1`, the growth rescue is reported as 297% (active).
In the case of `COc1cc(CN2CCNC(=O)C2CC(=O)NCCc2ncccc2C)cc(OC)c1` (centres undefined), the growth rescue is reported as 662% (active).
With `Cc1ccc(Cc2nnc(SCC(=O)Nc3ccccc3C)[nH]c2=O)cc1` the growth rescue was 579% (active).
In the case of `O=C(CSc1nnc(-c2ccccn2)n1-c1ccccc1)Nc1ccc2c(c1)OCO2`, the growth rescue is reported as 354% (active).
